Test in all cases: NCI-60 one-dose screen, 48 h (100 = growth as untreated, 0 = no growth, -100 = all killed)
Holding throughout (conditions): 10 µM unless noted

The subject of test [1] is NCI-H23 lung.
Test [2] relates to NCI-H226 lung.
Test [3] concerns NCI-H322M lung.
Test [4] concerns HOP-62 NSCLC.
Test [5] concerns NCI-H460 lung.
Test [6] relates to HOP-92 NSCLC.
In test [7] the test system is NCI-H522 lung.
Test [8] concerns A549/ATCC NSCLC.
For test [9], the system named is 786-0 renal.
In test [10] the test system is COLO 205 colon.
Test [11] concerns DU-145 prostate.
In test [12] the test system is K-562 leukemia.
The test system of test [13] is MALME-3M melanoma.
In test [14] the test system is MDA-MB-231 breast.
Test [15] relates to RXF 393 renal.
For test [16], the system named is SF-268 CNS.
For test [17], the system named is SF-295 CNS.
Test [18] has as its system SF-539 CNS.
For test [19], the system named is UACC-257 melanoma.
The subject of test [20] is M14 melanoma.

The structures appear in SMILES notation. About 83,000 compounds went through this panel and 20% of them were active in at least one assay; those are over-represented in the sample as a whole.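 Negative percent growth values reflect cell death: -40 means 40% of the cells present at the start died, and -100 means all died.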 A number with no mark means an inactive call. Calls of active or inactive are those of the source. Rule for the calls: active = growth percent below 10; inactive = the rest.

Regarding `CC1=C2CC/C(C)=C/CC[C@]3(C)O[C@H]3CC/C(C)=C/[C@H]2OC1`, the growth in test [1] was 97.3%; in test [2] it was 109%; in test [3] it was 101%; in [4], 107%; in [5] it was 107%; in test [6], 94.6%. Also, the growth in test [7] was 87%; in test [8], 90.5%; in test [9], 92%; in test [10] it was 104%; in test [11] it was 110%; in test [12], 87.5%. Also, the growth in [13] was 112%; in [14] it was 96.5%; in [15], 126%; in test [16], 105%; in test [17], 91%; in test [18] it was 95.1%. In addition, the figures for the growth in test [19] and in [20] were 98.3% and 103%, respectively.

For the compound `c1csc(-c2cn3nc(-c4c[nH]c5ccccc45)sc3n2)c1`, the growth in test [1] was 36.9%; in [2] it was 72.4%; in [3], 25%; in test [4], 27%; in test [5], 11.2%; in [6], 38.3%. The growth in [7] is -6.13% (active); in test [8], 35%; in test [9] it was 42.2%; in test [10], 5.46% (active); in [11], 13.4%; in test [12], 15.6%. Moreover, the growth in test [13] is 23.7%; in [14] it was 22.9%; in test [15] it was 34.4%; in [16] it was 46.1%; in test [17] it was 14.4%; in test [18], -12.8% (active). Further, the results for the growth in test [19] and in [20] were 60.1% and 8.8% (active), respectively.

In the case of `CN1CCN(c2ccc(NC3=CC(=O)c4ncncc4C3=O)cc2)CC1`, the growth was -43.5% (active) in [1]; -47.7% (active) in test [2]; 10.8% in [3]; -87.5% (active) in [4]; -24.4% (active) in test [5]; -61.7% (active) in [6]. Besides, the growth is -56.7% (active) in test [7]; -7.95% (active) in [8]; -50.5% (active) in [9]; -69.8% (active) in test [10]; -89.1% (active) in [11]; -22.1% (active) in test [12]. The growth was -98.4% (active) in [13]; -15.1% (active) in [14]; -94.8% (active) in test [15]; -46.3% (active) in test [16]; -96.1% (active) in test [17]; -96.1% (active) in test [18]. In addition, the growth was -81.5% (active) in [19] and -81.8% (active) in [20].

Turning to `CCOC(=O)c1cn2ncnc(Oc3ccc(NC(=O)NC4CC4)c(Cl)c3)c2c1C`, the growth in [1] is 84.6%; in test [2], 71.4%; in test [3], 101%; in test [4] it was 90.9%; in test [5], 102%; in test [6], 109%. Further, the growth in [7] was 75.9%; in test [8], 99.2%; in [9] it was 93.5%; in [10], 108%; in test [11] it was 97%; in [12] it was 73.6%. The growth in test [13] is 95.3%; in [14] it was 89.3%; in test [15], 92.3%; in test [16] it was 88.9%; in test [17] it was 84.8%; in test [18], 79.5%. For the same compound, the growth in [19] is 100%; in [20], 98.9%.

Regarding `C=C[C@@]1(C)CC(=O)[C@@H](C(C)(C)c2cn(C)c3ccc(Br)cc23)C[C@@H]1O[Si](C)(C)C(C)(C)C`, the growth in [1] was 98.3%; in test [2], 83.9%; in test [3], 101%; in [4] it was 111%; in test [5] it was 101%; in test [6], 83.6%. The growth in [7] was 94.4%; in test [8] it was 102%; in test [9], 97.4%; in test [10], 104%; in test [11] it was 95.4%; in test [12], 104%. Besides, the growth in test [13] was 92.2%; in [14] it was 96.6%; in test [15], 108%; in [16], 96.5%; in [17] it was 103%; in test [18], 97.3%. Further, the results for the growth in test [19] and in test [20] were 103% and 91.7%, respectively.

`CCCCNC(=O)c1ccc2c(c1)nc(-c1ccccc1)n2C1CCCCC1`: the growth in test [1] was 92.3%; in [2], 109%; in test [3] it was 90.5%; in test [4], 77.3%; in test [5] it was 109%; in [6], 105%. Moreover, the growth in test [7] is 80.9%; in test [8], 95.9%; in test [9] it was 92.7%; in [10] it was 88.9%; in test [11] it was 103%; in test [12], 75.8%. Besides, the growth in test [13] was 100%; in test [14], 96.1%; in test [15], 120%; in test [16], 104%; in [17] it was 95.4%; in test [18] it was 105%. Moreover, the growth is 109% in [19] and 89.8% in test [20].

In the case of `O=C(O)CC(C(=O)O)/C(=C\c1ccccc1)c1ccccc1` (stereo not given), the growth in test [1] is 105%; in [2], 86.4%; in test [3], 116%; in test [4] it was 89.3%; in [5], 106%; in [6], 93.3%. Besides, the growth in test [7] was 128%; in test [8], 99.5%; in test [9], 114%; in test [10] it was 99.5%; in test [11], 139%; in test [12], 103%. The growth in test [13] is 117%; in test [14], 121%; in test [15] it was 104%; in test [16], 113%; in [17], 115%; in test [18], 122%. The growth is 100% in test [19] and 121% in test [20].

In the case of `COc1cc2c(cc1OCCCN1CCN(C(=S)SCCC(C#N)(c3ccccc3)c3ccccc3)CC1)N=C[C@@H]1CCCN1C2=O`, the growth in test [1] is -46.7% (active); in [2] it was -55.8% (active); in test [3], -62.2% (active); in test [4] it was 1.76% (active); in test [5], -80.3% (active); in test [6], -71% (active). Moreover, the growth in test [7] was -48.3% (active); in test [8] it was -3.55% (active); in test [9], -94.9% (active); in [10], -69.5% (active); in test [11], -100% (active); in test [12] it was -5.69% (active). The growth in [13] is -89.3% (active); in test [14], -31.1% (active); in test [15] it was -92.9% (active); in test [16] it was -72.5% (active); in [17] it was -14.2% (active); in [18], -94.7% (active). Further, the values for the growth in [19] and in test [20] were -45.5% (active) and -76.6% (active), respectively.

For the origin of these results see PubChem BioAssay (NCI).
